Screens as filed in PubChem.
Compounds with a hit are over-represented: about 0.52% of the library has one in this group of screens.
Sa growth inh – S. aureus growth inhibition; AID 720641; relative growth, % (no concentration beside the values); actives 0.53% (n = 170,000); S. aureus RN4220 growth, OD600, 20 h, 42 °C; stronger effect = lower value;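 active = relative growth at most 50% at the other temperature and 20+ points below 30 °C, or under 10% at both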
S aureus helic – blocks Staphylococcus aureus DNA helicase; purified S. aureus helicase, fluorescence unwinding assay; inhibition, % (no concentration beside the values); actives 0.05% (n = 120,000); in the data active = inhibition above about 25%, passing the limit was not always enough
Each line names hits and unclear results; the compound was inactive in the other large screens.

CCNc1oc(-c2ccc(F)cc2)nc1S(=O)(=O)c1ccc(Cl)cc1	none
CCC(Oc1ccccc1C)C(=O)O (stereo not given)	none
CC(=O)Nc1ccc(S(=O)(=O)NCc2cccn2Cc2cccc(C)c2)cc1	none (no result: S aureus helic)
Cc1ccc(-c2nnc(NC(=O)c3ccc(S(=O)(=O)N4CCCC4)cc3)o2)c(C)c1	Sa growth inh 1.6
O=C(O)C1CCOCC1	none
